# In all, about 290,000 compounds went through this assay and about 27,000 (9.3%) were called active. For the sample, actives were picked, then their nearest neighbours and some compounds at random. A number with no mark means an inactive call. Cut-off read from the data, not from the text of the source: active = inhibition mostly above about 28% (no sharp cut-off); inactive = mostly below about 43%.
# Assay: A qHTS for Small Molecule Inhibitors of Shiga Toxin; note: 0% is about no effect
# Details: Vero cells, Shiga toxin protein synthesis inhibition reporter; at 38.7 µM, hits give high values
row,SMILES,inhibition
1,CCn1c2ccccc2c2cc(NC(=O)C/C(C)=N/NC(=O)c3ccccc3N)ccc21,131% (active)
2,COC(=O)c1ccc(/C=N\n2c(C)nnc2C)cc1,8.68%
3,CC(=O)c1sc(N/N=C\c2ccc(C)cc2)nc1C,72.3% (active)
4,NC(=S)N/N=C/c1coc2cc(Cl)ccc2c1=O,5.66%
5,COc1ccc(CNS(=O)(=O)c2ccc(-c3cnc(C4CC4)o3)cc2)cc1,-4.74%
6,COc1ccc(CCNC(=O)c2cnc(Cl)c(Cl)c2)cc1,-1.83%
7,CNC(=O)c1sc(Nc2ccc(OCc3ccccc3)cc2)nc1C,43.2%
8,CC(=O)NCC(=O)N1CCC(n2nccc2NC(=O)CCCc2ccccc2)CC1,30.2%
9,CC(=O)C1=C(O)C(=O)N(c2ccc(Br)cc2)C1c1ccc([N+](=O)[O-])cc1 (stereo not given),-5.69%
10,CN(C(=O)CSc1nnc(-c2c[nH]c3ccccc23)o1)C1CCS(=O)(=O)C1 (stereo not given),-1.73%
11,Cc1c(CNCCc2ccccc2)c(C(=O)O)c(C)n1-c1ccccc1,-0.721%
12,Cc1ccc(C(=O)Nc2cccc3ncccc23)cc1[N+](=O)[O-],11.7%
13,O=C(Cn1c(COc2ccccc2)nc2ccccc21)Nc1cc(Cl)c(Cl)cc1Cl,3.93%
14,Cn1cccc1C(=O)N1CCc2ccccc2C1,36.9%
15,Cc1ccc2nc(-c3ccc(SCC(=O)Nc4cc(C)on4)nc3)[nH]c2c1,71.3% (active)
16,Cc1ccn(CCC(=O)N2c3ccccc3CC2C)n1 (stereo not given),-3.39%
17,Cc1ccc(C)c(NC(=S)NNC(=S)Nc2ccc(C(C)C)cc2)c1,50.1% (active)
18,O=C(Nc1nc2ccc([N+](=O)[O-])cc2s1)c1ccc(S(=O)(=O)N2CCCc3ccccc32)cc1,-9.77%
19,Cc1ccc(C2CC2C(=O)NN)cc1 (stereo not given),-15.4%
20,Cc1csc(SCC(=O)Nc2sccc2C#N)n1,34%

row,SMILES,inhibition
1,COCCc1nn2c(=O)cc(COC(=O)c3cc(OC)c(OC)c(OC)c3)nc2s1,-8.18%
2,O=C(c1ccc(OC2CCN(C/C=C/c3ccc(F)cc3)CC2)cc1)N1CCCCC1,-5.42%
3,CC(C)/C=N/NC(=O)c1cc(Br)ccc1O,30.6%
4,CC1CCN(C2=NC(=O)/C(=C/c3ccc(O)cc3)S2)CC1,38.6%
5,O=C(Nc1ccc2ccccc2c1)Nc1ccc2snnc2c1,1.94%
6,CN(c1ccccc1)S(=O)(=O)c1ccc(C(=O)NCCc2ccccc2)cc1,50.1% (active)
7,CCOc1ccccc1Nc1ccc2nonc2c1[N+](=O)[O-],-7.22%
8,Cc1sc2ncn(CC(=O)NCCCC(=O)N3CCN(c4ccccc4F)CC3)c(=O)c2c1C,-6.47%
9,Cc1ccc2c(c1)C(c1ccccc1)N(C(=O)c1ccc(F)cc1)CC(=O)N2 (stereo not given),-4.25%
10,Cc1cc(C(=O)N/N=C/c2ccc(N3CCOCC3)cc2)c(C)o1,46.9%
11,Cc1cc(N=Nc2ccc3ccccc3c2)ccc1O,107% (active)
12,CC(C)=CCCC1(C)C=Cc2c(ccc3c2[nH]c2cc(O)c(C)cc23)O1 (stereo not given),23.1%
13,C=CCN(c1ccc(C(=O)Nc2cc(C)cc(C)c2)cc1)S(C)(=O)=O,1.49%
14,O=C(CN1CCN(c2ccc(Cl)cc2)CC1)N1CCCC1,-2.98%
15,O=C(COC(=O)CNC(=O)c1ccccc1F)NCC(F)(F)F,16.2%
16,COc1ccc(NC(=O)N2CCCC(c3nc(-c4ccc(F)cc4)no3)C2)cc1 (stereo not given),96% (active)
17,Cc1cccc(NS(=O)(=O)c2ccc(C(=O)NCC(C)(C)N3CCOCC3)cc2)c1C,-13%
18,CC(=O)c1cc(C#N)c(SCC(=O)C(C)(C)C)nc1C,89.1% (active)
19,CC1CCN(C(=O)c2ccccc2NC(=O)Cc2ccccc2)CC1,13.5%
20,NS(=O)(=O)c1ccc(NC(=O)COC(=O)c2cc3ccccc3oc2=O)cc1,16.5%

row,SMILES,inhibition
1,COc1ccc(C(=O)Nc2ccc(C(=O)NCC3CCCO3)cc2)c(OC)c1OC (stereo not given),-2.17%
2,Cc1cc(C)nc(SCC(=O)c2ccc(Cl)cc2)n1,-6.93%
3,Cc1ccc(NC(=O)C2CCCN2C(=O)OCc2ccccc2)cc1C (stereo not given),-4.8%
4,Cc1ccsc1C(=O)N/N=C/c1ccc([N+](=O)[O-])cc1,64% (active)
5,COc1ccc(-c2nc(N)ncc2-c2ccc(Cl)cc2)c(O)c1,8.54%
6,O=C(O)c1cc(S(=O)(=O)N(Cc2ccccc2)c2ccccc2)ccc1Cl,-7.94%
7,OC(COc1ccc(F)cc1Cl)CN1CCc2ccccc2C1 (stereo not given),16.9%
8,CCOc1cc(-c2cc(-c3ccc(NC(C)=O)cc3)nc(N)c2C#N)ccc1O,-1.91%
9,CC(=O)N1CCSc2ccc(S(=O)(=O)N3CCC(C)CC3)cc21,-12.1%
10,CC1CCN(S(=O)(=O)c2nnc(NC(=O)COc3ccccc3F)s2)CC1,2.6%
11,COc1ccc(C(C)NC(=O)C2CCCC2)cc1 (stereo not given),-3.92%
12,Cc1ccc(C(=O)CSc2nc3ccccc3c(=O)n2N)o1,77.2%
13,Cc1nn(-c2ccccc2)c(C)c1NC(=O)CCl,16.7%
14,Cn1cc([N+](=O)[O-])c(C(=O)Nc2cnn(Cc3ccc(F)cc3)c2)n1,7.88%
15,Cc1ccc(-c2noc(CSc3nnc(-c4ccncc4)n3-c3ccc(F)cc3)n2)cc1,-6.83%
16,O=C(NCCc1csc(-c2ccccc2)n1)c1ccccc1F,40.5%
17,CCOc1ccccc1NC(=O)COc1ccc(S(=O)(=O)N2CCCC2)cc1,14.6%
18,O=C(CSc1nnc2ccccn12)c1ccccc1,74.7% (active)
19,Cc1ccc(SCC(CC(C)C)N2CCN(CCc3ccccc3)CCC2=O)cc1 (stereo not given),64.5% (active)
20,COc1ccc([N+](=O)[O-])cc1C1NN=C(c2cccc3ccccc23)S1 (stereo not given),-12.5%

# — PubChem BioAssay AID2315 (National Center for Advancing Translational Sciences (NCATS), 2010)
